Assay outcomes (PubChem)
TTR transcr act – TTR transcription activation, primary screen; SH-SY5Y TTR promoter Gaussia luciferase, luminescence; 100% = recombinant luciferase protein wells; activation, % at 16.7 µM; 92,000 tested, 1.3% active; AID 1117267;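 active = activation above the mean of all tested compounds plus 3 SD, cut at about 9.5% in these data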;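 note: cells exposed to compounds for one day before reading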
HuH7 TTR inh – HuH7 TTR transcription inhibition, counter-screen; HuH7 TTR promoter-Gaussia luciferase reporter, luminescence; shares compounds with TTR transcr act; inhibition, % at 16.7 µM; 1,100 tested, 4% active;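 active = average inhibition above the solvent-only control wells' mean plus 3 SD, cut at about 15% in these data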;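 note: inhibitors lower well luminescence so higher value means more inhibition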
TTR act confirm – confirmation of human transthyretin transcription activators; 1,100 tested, under 10 active; shares compounds with TTR transcr act; AID 1117280; SHSY5Y TTR promoter Gaussia luciferase, luminescence; 100% = purified Lucia enzyme wells, no cells; activation, % at 16.7 µM;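 active = mean activation above a set limit taken from the earlier primary screen, cut at about 11% in these data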
Large screens that a line does not name were inactive (follow-up assays come after a bar, where shown). This excerpt belongs to a sample that is enriched for hits.

COc1ccc(C(=O)O)c(O)c1	none
COCCCNC(=O)C[C@H]1C[C@@]2(C(=O)OC)C(=C[C@H](COCc3ccccc3)O[C@@H]2C)N(Cc2cccc3ccccc23)C1=O	none
COC(=O)[C@]12C[C@H](CC(=O)NCc3ccc(C)o3)C(=O)N(Cc3cccc4ccccc34)C1=C[C@H](COCc1ccccc1)O[C@@H]2C	none
Cn1c2ccc(F)cc2c2ncn(Cc3ccco3)c(=O)c21	none
CC(C)(C)OC(=O)N1O[C@H]2C=C[C@@H]1C2	none
O=C(Nc1ccccc1)N(CCc1nc2ccccc2[nH]1)C1CCCC1	none
O=C(Nc1sc2c(c1-c1nc3ccccc3s1)CCNC2)C(F)F	none
COC(=O)[C@]12C[C@H](CC(=O)NCc3ccc(C)o3)C(=O)N(Cc3ccc(Cl)cc3Cl)C1=C[C@H](C(C)C)O[C@@H]2C1CC1	none
O=C(Nc1ccc(F)cc1)c1ccccc1NC(=O)C1CCCCC1C(=O)O (stereo not drawn)	none
COP(=O)(O)C(Cc1ccccc1)NC(=O)OCc1ccccc1 (stereo not drawn)	none
Cc1ccc(/C=N/NC(=O)c2ccc(NC(=O)c3ccccc3Cl)cc2)o1	none
CCc1ccc(CCNC(=O)OC2CC3CC2[C@H]2CCCCN2C3)cc1 (stereo partly drawn)	none
Cc1cc(Cl)ccc1OCC(=O)N/N=C/c1ccc[nH]1	none
CC(C)c1ccc(NC(=O)OC2CCC23CCC(c2ccccc2)CC3)cc1 (stereo not drawn)	none
CN1/C(=C/C2CC(=O)N(c3cccc4ccccc34)C2=O)C(C)(C)c2ccccc21 (stereo not drawn)	none
C[C@H]1[C@@H](OC(=O)Nc2ccc(C#N)cc2)CC[C@@]23CCCN2C(=O)CCC[C@@H]13	none
Cc1cccc2cc(C(c3nnnn3Cc3ccc4c(c3)OCO4)N3CCCC3)c(=O)[nH]c12 (stereo not drawn)	TTR transcr act 10.6 | HuH7 TTR inh inactive | TTR act confirm inactive
CCC(C)c1ccc(NC(=O)C2CCCN(c3ncccn3)C2)cc1 (stereo not drawn)	none
COc1ccc2nc(NC(=O)CSc3ccccc3)sc2c1	none
OCCNCc1ccc(OC2CCCC2)cc1	none
C[C@H]1CN([C@@H](C)CO)C(=O)CCCn2nncc2CO[C@H]1CN(C)C(=O)Nc1ccc2c(c1)OCO2	none
COc1ccccc1NC(=O)OC1CC2CC1[C@H]1CCCCN1[C@H]2C (stereo partly drawn)	none
c1ccc(-c2nnc(-c3ccccn3)nn2)nc1	TTR transcr act 10 | HuH7 TTR inh inactive | TTR act confirm inactive
Cc1cc2nc(C(C)(C)C)c(CC3CCCCC3)n2c(C)c1Br	none
O=Cc1ccc(OCc2ccc3c(c2)OCO3)cc1	TTR transcr act 9.8 | HuH7 TTR inh inactive | TTR act confirm inactive
COc1ccc(NC(=S)N(Cc2cccc(Br)c2)CC2CCC(C(=O)O)CC2)cc1 (stereo not drawn)	TTR transcr act 43.4 | HuH7 TTR inh inactive | TTR act confirm inactive
O=c1c2cc3cc4c(cc3nc2ncn1Cc1cccnc1)OCO4	TTR transcr act 18.2 | HuH7 TTR inh inactive | TTR act confirm inactive
C[C@@H]1CCN(C2CC2)S(=O)(=O)c2c(cccc2N2CC[C@H](O)C2)O1	none
O=C(OCC#CCSc1nnc(-c2cccc3ccccc23)o1)C1CCCC1	none
COc1cccc(CNS(=O)(=O)c2cc(Br)ccc2Br)c1OC	none
Clc1ccc(-c2nc(-c3ccncc3)no2)c(Cl)c1	none
O=C(COc1ccc(-n2cnnn2)cc1)Nc1ccc(F)c(F)c1	TTR transcr act 13 | HuH7 TTR inh inactive | TTR act confirm inactive
Cc1cc(C)c(NC(=O)COC(=O)C23CC4CC(CC(O)(C4)C2)C3)c(Cl)c1	none
CCN(CC)c1ccc(NC(=S)Nc2ccc(F)cc2)cc1	none
Cc1cc(C)n(CC2CC(=O)N(c3ccc(C)c(Cl)c3)C2=O)n1 (stereo not drawn)	none
C=CCC1c2cccc(C(=O)O)c2C(=O)N1c1ccc(F)cc1 (stereo not drawn)	TTR transcr act 12 | HuH7 TTR inh inactive | TTR act confirm inactive
C[C@H](NC(=O)[C@H]1N2C(=O)c3ccccc3C2SC1(C)C)C(=O)N1CCC[C@H]1C(=O)O (stereo partly drawn)	TTR transcr act 58
COC(=O)[C@]12C[C@H](CC(=O)NCC3CCCCC3)C(=O)N(Cc3cccc4ccccc34)C1=C[C@H](C(C)C)O[C@@H]2C1CC1	none
Cc1ccnc(NS(=O)(=O)c2ccc(NC(=O)C3CC3)cc2)n1	none
Cc1cc(C)c(C)c(OCC(=O)O/N=C(\N)c2cccnc2)c1	none
O=c1[nH]c2ccccc2nc1NCc1ccccc1	none
Cc1ccccc1-c1cc2c(c3c1ccn3C)C1CCC2O1 (stereo not drawn)	none
CCCNC(=O)c1ccc(N2CCC3(CC2)CC(c2ccccc2)=NO3)c(NC(=O)c2cccc(OC)c2)c1	none
O=C(NC(CC1CCCCC1)C(=O)O)c1ccccc1 (stereo not drawn)	TTR transcr act 15.4 | HuH7 TTR inh inactive | TTR act confirm inactive
COC(=O)c1ccc(Cn2nc(C)cc2C)cc1	none
CCOC(=O)C1C(=O)CC(C)(O)C(C(=O)OCC)C1c1ccc(OC)cc1 (stereo not drawn)	none
CCN1C(=O)[C@H]2[C@@H](c3ccc(C)cc3)N[C@]3(CCCN(CCC(C)C)C3=O)[C@H]2C1=O	TTR transcr act 20 | HuH7 TTR inh inactive | TTR act confirm inactive
CCCCSc1cc(=O)n(-c2ccccc2)nc1C(=O)OCC	TTR transcr act 10 | HuH7 TTR inh inactive | TTR act confirm inactive
CCN(C[C@H]1N[C@@](Cc2ccccc2)(C(=O)OC)[C@H]2C(=O)N(Cc3ccccc3)C(=O)[C@@H]12)S(=O)(=O)c1ccc(C(C)(C)C)cc1	none
Cn1ccc2cc(S(=O)(=O)N3CCN(S(=O)(=O)c4c(F)cccc4F)CC3)ccc21	none
COC(=O)[C@]12C[C@H](CC(=O)N3CCOCC3)C(=O)N(Cc3cccc4ccccc34)C1=C[C@H](C1CCCC1)O[C@@H]2C	none
Cc1ccccc1CN1CCCCC(NC(=O)Nc2ccccc2)C1=O (stereo not drawn)	none
CC1CCN(c2c(NCC3CCC(C(=O)NCCc4ccccc4)CC3)c(=O)c2=O)CC1 (stereo not drawn)	none
Cc1cccc(C)c1NC(=O)CSc1nnc(C)n1-c1ccccc1	none
CC(CCCCCCCCC(=O)O)N(CCO)C(=O)OC(C)(C)C (stereo not drawn)	TTR transcr act 10.4 | HuH7 TTR inh inactive | TTR act confirm inactive
Cc1c(C2(O)CCCCC2)[nH]c2cc(C(F)(F)F)ccc12	none
Cc1ccccc1S(=O)(=O)NC(=NCc1ccc(F)cc1)c1ccccc1	none
NCCC(=O)Nc1ccc(Cl)cc1C(=O)c1ccc[nH]1	none
COC[C@H]1CCCN1c1ccc2c(c1)O[C@H](C)CCN(C1CC1)S2(=O)=O	none
Cc1ccc(/C(N)=N/OC(=O)c2ccc(Cl)cc2Cl)cc1	TTR transcr act 20 | HuH7 TTR inh inactive | TTR act confirm inactive
C[C@@]12C(=O)N(CCO)CC(=O)N1[C@H](/C=C/c1ccccc1)[C@@H]1C(=O)N(c3ccccc3)C(=O)[C@@H]12	TTR transcr act 23.1 | HuH7 TTR inh inactive | TTR act confirm inactive
CCOC(=O)C1CCCN(Cc2cc(OC)c(O)c(OC)c2)C1 (stereo not drawn)	TTR transcr act 25 | HuH7 TTR inh inactive | TTR act confirm inactive
O=C(NCc1ccc(Cl)cc1)c1csc(-c2cccnc2)n1	none
O=C(O)CCc1nn2c3ccccc3nc2n(CCN2CCCCC2)c1=O	none
